We go through 92 compounds from PubChem BioAssay AID738 (SRMLSC, 2007).

In all, about 98,000 compounds went through this assay and about 4,900 (5%) were called active. The list comes from a sample in which actives are over-represented; it also holds similar structures and randomly drawn compounds. Unmarked numbers belong to inactive results. Cut-off read from the data, not from the text of the source: active = inhibition above about 30%; inactive = the rest.

The nature of the experiment: yeast control strain growth suppression – counter-screen for post-Golgi transport modulator project, primary screen (AID 738). Particulars: efflux-deficient yeast background strain, growth absorbance A615, 16 h; at 10 µM; stronger effect = higher value.
Broadly, the inhibition is the drop in the measured response relative to a control, in per cent. Consider `CN(C)/C(CN1CCCCC1)=C1\N=C(c2ccccc2)OC1=O`, for which the inhibition was 11.8%.

Regarding `O=C(CNC(=O)c1cc2c(s1)CCC2)Nc1ccccc1Br`, the inhibition is -4.14%.

Turning to `O=C1CC(C(F)(F)C(F)(F)C(F)(F)C(F)(F)F)=Nc2ccccc2N1`, the inhibition is 16.7%.

For the compound `COc1ccc(C)cc1NC(=O)c1[nH]c(C)c(C(C)=O)c1C`, the inhibition was 55% (active).

Regarding `O=C(NCc1cccnc1)c1ccc(CS(=O)(=O)c2ccc(Br)cc2)o1`, the inhibition was -2.42%.

`COCc1cc(C)nc2sc3c(=O)n(-c4cccc5ccccc45)nnc3c12`: the inhibition is 21.1%.

On to `Cc1cc2cc(CN(Cc3cccs3)Cc3nnnn3CC3CCCO3)c(=O)[nH]c2cc1C` (configuration not stated), for which the inhibition is 37.9% (active).

Take `Clc1ccc(COn2c(-c3ccc(Cl)cc3Cl)nc3ncccc32)cc1`: the inhibition is 66.1% (active).

In the case of `Nc1ccc(C(=O)OCC(=O)NC2CCCc3ccccc32)cc1[N+](=O)[O-]` (configuration not stated), the inhibition is 16.1%.

Regarding `Cc1ccc(C(=O)Nc2ccccc2C(=O)NC2CCCCC2)cc1S(=O)(=O)N1CCOCC1`, the inhibition is 36.2% (active).

As for `O=C(Oc1ccc([N+](=O)[O-])cc1)c1ccc2ccccc2n1`, the inhibition is 41.8% (active).

For `O=C(Nc1ccccc1N1CCN(c2ccccc2)CC1)c1cccc(F)c1`, the inhibition was 15.4%.

On to `O=S(=O)(Nc1ccccn1)c1ccc(Oc2ccccc2)cc1`, for which the inhibition was 5.52%.

On to `Cc1ccc(CNC(=O)C2CC(=O)N(C3CCCCCCC3)C2)cc1` (configuration not stated), for which the inhibition is 11.5%.

Take `CSCc1cc(N(C)C)nc(SCc2ccc(Cl)cc2Cl)n1`: the inhibition was 15%.

As for `C=CCNC(=O)c1csc(-c2ccccc2)n1`, the inhibition was -0.15%.

Consider `Cc1ccc(S(=O)(=O)N2CCC(C(=O)NCC3CCCO3)CC2)cc1` (configuration not stated), for which the inhibition is 11.9%.

Consider `Cc1ccccc1C(OCC(O)CN1CCCCC1CCO)c1ccccc1` (configuration not stated), for which the inhibition was 30.4% (active).

Turning to `Cc1c(C(=O)OC(C)C)sc(NC(=O)c2cccnc2)c1C#N`, the inhibition is 11.5%.

In the case of `CCC(O)CNc1nc(-n2nc(C)cc2C)nc2sc3c(c12)CC(C)(C)OC3` (configuration not stated), the inhibition was -1.72%.

For the compound `O=C(CNC(=O)OCc1ccccc1)Oc1cc2oc(=O)cc(-c3ccccc3)c2cc1Cl`, the inhibition is 34.6% (active).

As to `CSc1ccc(C#N)cc1NC(=O)c1ccc(Cl)cc1`, the inhibition was -4.75%.

With `O=C(c1ccccn1)c1ncc(C(F)(F)F)cc1Cl`, the inhibition is 5.57%.

Take `CCC(=O)OCc1c(C(F)(F)F)nn(C)c1Oc1cccc(C(F)(F)F)c1`: the inhibition was -7.2%.

Turning to `CC(C)NC(=O)c1ccccc1S(=O)c1ccccc1C#N` (configuration not stated), the inhibition is -5.45%.

For `O=C(O)CCC(=O)NCc1ccc(C(=O)O)cc1`, the inhibition is 12.1%.

`COc1cc(OC)cc(C(=O)NC2CCN(C(=O)N3c4ccccc4Sc4ccccc43)CC2)c1`: the inhibition is 4.32%.

In the case of `COc1cc(NS(=O)(=O)c2ccc(N/C=C(\C=O)c3nc4cc(Cl)ccc4o3)cc2)nc(OC)n1`, the inhibition was -2.08%.

With `CCOC(=O)C1=C(C)Nc2sc(C(=O)c3ccc(Br)cc3)c(N)c2C1c1ccc(C(=O)OC)cc1` (configuration not stated), the inhibition is 9.7%.

Take `O=C(O)c1ccccc1NC(=S)NC(NC(=O)c1ccccc1[N+](=O)[O-])C(Cl)(Cl)Cl` (configuration not stated): the inhibition was 21.6%.

Turning to `CC(Sc1nnc(Cc2ccc([N+](=O)[O-])cc2)o1)C(N)=O` (configuration not stated), the inhibition is 5.64%.

Consider `Cc1ccc2c(c1)N(CC(=O)N1CCCc3ccccc31)C(=O)C(C)O2` (configuration not stated), for which the inhibition was 5.45%.

On to `Cc1cc2cc3c(N)[nH]nc3nc2cc1C`, for which the inhibition is 8.93%.

With `CCOC(=O)c1cccc(NC(=O)CN(c2ccc(C)cc2)S(=O)(=O)c2c(C)noc2C)c1`, the inhibition is 26.9%.

On to `O=C1c2ccccc2C(=O)c2c1cccc2N1CCN(CCO)CC1`, for which the inhibition is 9.4%.

Consider `CC(C)NC(=O)C(=O)N/N=C/c1ccco1`, for which the inhibition is 4.76%.

Consider `CN(C(=O)CSc1nnnn1-c1ccccc1)C1CCCCC1`, for which the inhibition was 38% (active).

For `COc1cccc(Oc2ccc(N)cc2)c1`, the inhibition was 34% (active).

Regarding `Cc1ccc(NC(=O)COc2ccc(-n3ccnc3)cc2)cc1Cl`, the inhibition was 34.5% (active).

As to `Cc1ccc(NS(=O)(=O)c2c(C)[nH]c(=O)[nH]c2=O)cc1C`, the inhibition is 11.7%.

As to `CC(=O)OCc1cc2cc(C)ccc2[nH]c1=O`, the inhibition was -5.13%.

On to `Cc1ccc2oc(=O)c3cnn(CC(=O)N4CCN(c5ccccn5)CC4)c3c2c1`, for which the inhibition is -3.03%.

For `O=C(Cc1cccs1)N1CCCC(c2nc(-c3ccc(S(=O)(=O)N4CCCC4)cc3)no2)C1` (configuration not stated), the inhibition was 2.8%.

Turning to `C=CCNC(=O)c1sc(SC)cc1-c1ccc(Cl)cc1`, the inhibition was 11.2%.

On to `O=C(Cc1ccc(S(=O)(=O)N2CCOCC2)s1)NCCC(c1ccccc1)c1ccccc1`, for which the inhibition was 22.9%.

Consider `COc1cc(C(=O)N2CCN(C/C=C/c3ccccc3)CC2)cc(OC)c1C`, for which the inhibition was 8.75%.

Turning to `O=C(Cc1ccccc1)N/N=C/c1ccc(Cl)cc1Cl`, the inhibition was 24.5%.

Consider `O=C(CN1C(=O)CC(c2ccccc2)=Nc2ccccc21)NC1CCCCC1`, for which the inhibition was 7.73%.

With `CCN1CCN(c2ccc([N+](=O)[O-])cc2C(=O)c2ccc(Cl)cc2)CC1`, the inhibition was 26.2%.

Turning to `CCn1c(SCC(=O)Nc2cc(C)c(Cl)cc2OC)nnc1-c1ccco1`, the inhibition was 26.5%.

With `CCOC(=O)c1ccc(NC(=O)CSc2nnc(COc3ccccc3OC)n2C)cc1`, the inhibition is 12.5%.

As for `COc1ccccc1N1CCN(C(=O)c2ccc(S(=O)(=O)N3CCCCC3)cc2)CC1`, the inhibition was -0.79%.

Turning to `C=C(C)Cn1c(N2CCCC2)nc2c1c(=O)[nH]c(=O)n2C`, the inhibition is 6.94%.

Regarding `CCOc1cc(CNCCN(C)C)c(Cl)cc1OCC(=O)NCCc1ccccc1`, the inhibition was 7.63%.

On to `CCc1ccccc1N(CC(=O)N1CCN(c2ccccc2F)CC1)S(C)(=O)=O`, for which the inhibition was 3.45%.

With `COCCNc1nc(-n2nc(C)cc2C)nc2sc3c(c12)CCCC3`, the inhibition was 31.4% (active).

Consider `O=C(Nc1nnc(SCc2ccc(Cl)cc2Cl)s1)C1COc2ccccc2O1` (configuration not stated), for which the inhibition is 5%.

For the compound `COc1ccccc1Nc1ncnc2c1oc1ccccc12`, the inhibition was 31.2% (active).

Regarding `CCN(CC)C(=O)CCC(=O)Nc1ccc(C(=O)OC)cc1`, the inhibition was 1.42%.

On to `O=S(=O)(c1ccc(F)cc1)n1ccc(-c2cnc(-c3ccccc3)s2)n1`, for which the inhibition was 6.8%.

Turning to `N#CC1=C(N)Oc2c(sc3ccccc23)C1c1ccco1` (configuration not stated), the inhibition was 13.9%.

Turning to `Cn1cccc1C1(C(F)(F)F)NCCNC1=O` (configuration not stated), the inhibition was 48.1% (active).

Take `COCCN1C(=O)c2oc3c(C)cc(C)cc3c(=O)c2C1c1cccc(O)c1` (configuration not stated): the inhibition is 4.63%.

Regarding `Cc1ccc(SCC2=NNC(=O)C2)cc1`, the inhibition is -3.86%.

`Clc1ccc(-c2nnc(-c3ccccc3)nc2N2CCSCC2)cc1`: the inhibition is 51% (active).

Consider `COc1ccc(C)cc1NC(=O)CCC(=O)Nc1nnc(C(F)(F)F)s1`, for which the inhibition was 0.61%.

On to `Fc1ccc(-n2c(Cc3ccccc3)nnc2SCc2nc(-c3ccc(Cl)cc3)no2)cc1`, for which the inhibition is 46.4% (active).

As for `CCOC(=O)N1CCN(C(=O)CN(c2ccc(C)c(C)c2)S(=O)(=O)c2ccccc2)CC1`, the inhibition was -2.62%.

On to `Cc1cc(C)c2nc(NC(=O)c3ccc4c(c3)OCO4)sc2c1`, for which the inhibition is 21.3%.

Take `COc1ccccc1Oc1ccc(S(=O)(=O)Nc2cccnc2)cc1`: the inhibition is 0.59%.

As for `Cc1c(C(=O)NCc2ccccc2)cnn1-c1ccccc1`, the inhibition was 9.12%.

Turning to `Cc1ccc(/C=N/NC(=O)C(NC(=O)c2ccccc2)c2n[nH]c(=O)c3ccccc23)cc1` (configuration not stated), the inhibition was 13.9%.

With `CCC(=O)c1ccc(OCC(O)CN2CCN(c3cccc(C(F)(F)F)c3)CC2)cc1` (configuration not stated), the inhibition was 38.7% (active).

Regarding `COc1cc(/C=N/O)cc(Br)c1OS(=O)(=O)c1ccc(C)cc1`, the inhibition was 55.4% (active).

`O=C(CCc1ccc(S(=O)(=O)NC2CCCCC2)cc1)NCc1ccccc1`: the inhibition was 1.21%.

Take `CC(=O)Nc1cc(C(=O)O)ccc1S(=O)(=O)c1ccc(Cl)cc1`: the inhibition is 8.39%.

Regarding `CC(=O)c1cccc(NC(=O)Nc2ccc(C)cc2)c1`, the inhibition was 0.29%.

On to `CCCSc1nc2c(c(=O)[nH]c(=O)n2C)n1CCc1ccccc1`, for which the inhibition is 16.6%.

For `Cc1ccc(C(=O)c2c(NC(=O)c3ccccc3)sc(C)c2C)cc1`, the inhibition was 4.53%.

As to `C=CCn1c(N)c(C(=O)OCC(C)C)c2nc3ccccc3nc21`, the inhibition was 9.88%.

On to `O=C(NCN1CCN(CCO)CC1)c1cnccn1`, for which the inhibition was -5.66%.

Turning to `CC(=O)c1cccc(NC(=O)C2CCCN2S(=O)(=O)c2cccc3nsnc23)c1` (configuration not stated), the inhibition is 18.2%.

`CCNc1nc(N)nc(-c2cc(Cl)ccc2OC)n1`: the inhibition was -4.76%.

As for `CCNC(=S)Nc1cccc(Cl)c1C`, the inhibition is 3.81%.

Turning to `CCCCC(=O)Nc1ccc2c(c1)OCCO2`, the inhibition is -0.45%.

As for `CCOc1ccc2nc(N3CCCN(C(=O)Nc4ccccc4C)CC3)c(C#N)cc2c1`, the inhibition was 56.8% (active).

Take `Cc1cc2c(c(=O)n1C)C(C(C)C)C(C#N)=C(N)O2` (configuration not stated): the inhibition was -3.4%.

With `COc1ccc(OCC(=O)NNC(=O)c2ccc(-c3ccccc3)cc2)cc1`, the inhibition was -1.92%.

On to `Cn1c(C(=O)NCCCN2CCCCC2)cc2sccc21`, for which the inhibition was 2.29%.

For `CC(CN1CCOCC1)c1ccccc1` (configuration not stated), the inhibition is 5.77%.

Consider `O=C(Cn1ccc([N+](=O)[O-])n1)NCc1cccs1`, for which the inhibition was 18.9%.

With `CC(C)C(NS(=O)(=O)c1cccs1)C(=O)Nc1nc(C(C)(C)C)cs1` (configuration not stated), the inhibition was 16.8%.
